Assay results: PubChem BioAssay (NCI)
Where “and” joins values, the source holds several entries; their conditions need not be identical. Identical values can stand only once. The panel holds about 79,000 compounds, 15% with a hit somewhere; the sample as a whole holds those more often. A structure can be active in one record and inactive in another. Calls of active or inactive are those of the source. No stated cut-off is given here; in the data, active means growth inhibition above about 70%; inactive means the rest.

Experiments:
[1] = NCI Yeast Anticancer Drug Screen. Data for the rad50 strain (AID 155);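 further: 0% = growth of vehicle-only cultures of the same strain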; settings: S. cerevisiae rad50 strain growth inhibition, stronger effect = higher value
Procedure, shortened: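 Cells are treated with compound, grown, and their growth is then scored against vehicle-only cultures of the same repair-deficient yeast strain.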

[2] = NCI Yeast Anticancer Drug Screen. Data for the mec2-1 strain (AID 157); settings: S. cerevisiae mec2-1 strain, stronger effect = higher value
Procedure, shortened: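 Strain: mec2-1 (DNA repair/cell cycle alteration). Compound exposure, then growth measured; inhibition expressed relative to vehicle.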

[3] = NCI Yeast Anticancer Drug Screen. Data for the sgs1 mgt1 strain (AID 161);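 further: 0% = growth of cultures given vehicle only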; settings: S. cerevisiae sgs1 mgt1 strain, stronger effect = higher value
Procedure, shortened: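 Genetically altered yeast, compound exposure, growth inhibition relative to vehicle.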

[4] = NCI Yeast Anticancer Drug Screen. Data for the cln2 rad14 strain (AID 165);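 further: 0% = growth equal to vehicle treated cultures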; settings: S. cerevisiae cln2 rad14 strain, stronger effect = higher value
Procedure, shortened: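 Compounds are applied to the cln2 rad14 yeast strain, and growth is then compared with that of vehicle-treated cultures to give inhibition.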

[5] = NCI Yeast Anticancer Drug Screen. Data for the bub3 strain (AID 167); settings: S. cerevisiae bub3 mutant strain, stronger effect = higher value
Procedure, shortened: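 Part of a panel of yeast mutants defective in DNA damage repair or cell cycle regulation. Each strain is grown with compound, and inhibition is calculated relative to solvent-treated cultures.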

[6] = NCI Yeast Anticancer Drug Screen. Data for the mlh1 rad18 strain (AID 175); settings: S. cerevisiae mlh1 rad18 strain growth inhibition, stronger effect = higher value
Procedure, shortened: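 Read-out is yeast growth inhibition, calculated against vehicle-only controls. The compound was applied to a strain engineered with DNA damage repair alterations.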

[7] = at 5.0 µM (retest, dose inferred, filed as 0.5)
[8] = at 50.0 µM (retest, dose inferred, filed as 5.0)

Measured: growth inhibition

COc1cc(CC(=O)N2CC2)cc(OC)c1OC
inactive: [1]; [7] -6% | [1]; [8] -1% | [1]; at 50.0 µM 7.85% | [2]; [7] 0% | [2]; [8] 8% | [2]; at 50.0 µM -3.1% | [3]; [7] -6% | [3]; [8] 2% | [3]; at 50.0 µM -13.6% | [4]; [7] -7% | [4]; [8] -3% | [4]; at 50.0 µM 39.4% | [5]; [7] -5% | [5]; [8] -1% | [5]; at 50.0 µM 13.9% | [6]; [7] -2% | [6]; [8] -8% | [6]; at 50.0 µM -13.8%

O=c1oc2ccccc2c(O)c1C(c1ccc(OCc2ccccc2)cc1)c1c(O)c2ccccc2oc1=O
inactive: [1]; [7] 16% | [1]; [8] 7% | [1]; at 50.0 µM 63.3% | [2]; [7] 16% | [2]; [8] 51% | [3]; [7] -33% | [3]; at 50.0 µM 65.3% | [4]; [7] -3% | [4]; at 50.0 µM 62.2% | [5]; [7] 7% | [5]; at 50.0 µM 60.2% | [6]; [7] 7% | [6]; [8] 23% | [6]; at 50.0 µM 50.9%
active: [2]; at 50.0 µM 86.3% | [3]; [8] 92% | [4]; [8] 94% | [5]; [8] 95%

CCOP(=O)(OCC)Oc1cc(C)c(SC#N)c(C)c1
active: [6]; [8] 76%
inactive: [1]; [7] -6% | [1]; [8] -7% | [1]; at 50.0 µM 29.6% | [2]; [7] -2% | [2]; [8] 3% | [2]; at 50.0 µM 20.6% | [3]; [7] 10% | [3]; [8] 25% | [3]; at 50.0 µM 17.1% | [4]; [7] -7% | [4]; [8] -6% | [4]; at 50.0 µM 66.3% | [5]; [7] -3% | [5]; [8] 18% | [5]; at 50.0 µM 53.7% | [6]; [7] 10% | [6]; at 50.0 µM 34%

O=C1C(=O)c2ccccc2-c2ccccc21.O=C1C(=O)c2ccccc2-c2ccccc21.[Hg]
active: [1]; [7] 100% | [1]; [8] 96% | [2]; [7] 100% | [2]; [8] 97% | [3]; [7] 100% | [3]; [8] 96% | [4]; [7] 100% | [4]; [8] 97% | [5]; [7] 100% | [5]; [8] 96% | [6]; [7] 98% | [6]; [8] 93%
inactive: [1]; at 50.0 µM 12.2% | [2]; at 50.0 µM -7.3% | [3]; at 50.0 µM -6.8% | [4]; at 50.0 µM 29.8% | [5]; at 50.0 µM -13.8% | [6]; at 50.0 µM 12.3%

Cc1c(N)nc([C@H](CC(N)=O)NC[C@H](N)C(N)=O)nc1C(=O)N[C@H](C(=O)N[C@H](C)[C@@H](O)CC(=O)N[C@H](C(=O)NC(O[C@@H]1O[C@@H](C)[C@@H](N)[C@@H](O)[C@H]1O)C(O)c1nc(-c2nc(C(=O)NCCCCN)cs2)cs1)[C@@H](C)O)[C@@H](O[C@@H]1O[C@@H](CO)[C@@H](O)[C@H](O)[C@@H]1O[C@H]1O[C@H](CO)[C@@H](O)[C@H](OC(N)=O)[C@@H]1O)c1c[nH]cn1 (stereo not given in full)
active: [1]; [7] 96% | [1]; [8] 98% | [1]; at 50.0 µM 91.7% | [2]; [7] 98% | [2]; [8] 98% | [2]; at 50.0 µM 92.8% | [3]; [7] 98% | [3]; [8] 98% | [3]; at 50.0 µM 92.7% | [4]; [7] 96% | [4]; [8] 97% | [4]; at 50.0 µM 89.8% | [5]; [7] 97% | [5]; [8] 98% | [5]; at 50.0 µM 92.9% | [6]; [7] 94% | [6]; [8] 97% | [6]; at 50.0 µM 90.2%

COC1/C=C\C=C(/C)C(=O)NC2=CC(=O)C(NCCCl)=C(CC(C)CC(OC)C(O)C(C)/C=C(/C)C1OC(N)=O)C2=O (stereo not given)
active: [1]; [8] 97% | [1]; at 50.0 µM 91% | [2]; [8] 98% | [2]; at 50.0 µM 92.3% | [3]; [7] 89% | [3]; [8] 99% | [3]; at 50.0 µM 92.6% | [4]; [7] 88% | [4]; [8] 94% | [4]; at 50.0 µM 90.4% | [5]; [7] 87% | [5]; [8] 98% | [5]; at 50.0 µM 90.5% | [6]; [8] 98% | [6]; at 50.0 µM 89%
inactive: [1]; [7] 24% | [2]; [7] 49% | [6]; [7] 53%

C[C@]12Cc3conc3C(O)=C1CC[C@@H]1C2CC[C@@]2(C)C1CC[C@@H]2O (stereo not given in full)
active: [1]; at 50.0 µM 81.3% | [5]; at 50.0 µM 71.2% | [6]; at 50.0 µM 78.2%
inactive: [1]; [7] 2% | [1]; [8] 5% | [2]; [7] 0% | [2]; [8] 0% | [2]; at 50.0 µM 63.5% | [3]; [7] 1% | [3]; [8] 35% | [3]; at 50.0 µM 57.1% | [4]; [7] 1% | [4]; [8] 24% | [4]; at 50.0 µM 55.2% | [5]; [7] -49% | [5]; [8] 3% | [6]; [7] -1% | [6]; [8] 15%

C[CH2][Sn]([Cl])([CH2]C)[O][Sn]([Cl])([CH2]C)[CH2]C
inactive: [1]; [7] 6% | [2]; [7] 4% | [3]; [7] 6% | [4]; [7] -3% | [5]; [7] 6% | [6]; [7] 8%
active: [1]; [8] 90% | [1]; at 50.0 µM 85.2% | [2]; [8] 89% | [2]; at 50.0 µM 96.2% | [3]; [8] 94% | [3]; at 50.0 µM 72.2% | [4]; [8] 86% | [4]; at 50.0 µM 95% | [5]; [8] 88% | [5]; at 50.0 µM 96.7% | [6]; [8] 83% | [6]; at 50.0 µM 84.9%

COC1CC2C(C[CH]1[Hg][Cl])C2(Cl)Cl (stereo not given)
active: [1]; [7] 99% | [1]; [8] 99% | [1]; at 50.0 µM 99.5% | [2]; [7] 100% | [2]; [8] 100% | [2]; at 50.0 µM 99.6% | [3]; [7] 100% | [3]; [8] 99% | [3]; at 50.0 µM 99.5% | [4]; [7] 99% | [4]; [8] 99% | [4]; at 50.0 µM 99.2% | [5]; [7] 99% | [5]; [8] 99% | [5]; at 50.0 µM 98% | [6]; [7] 99% | [6]; [8] 99% | [6]; at 50.0 µM 99.5%

S=c1[nH]c2ccccc2s1
4.95% (inactive) and 71.9% (active): [6]; at 50.0 µM
inactive: [1]; [7] -8% | [1]; [8] 45% | [1]; at 50.0 µM 3.25% and 53.4% | [2]; [7] -7% | [2]; [8] 52% | [2]; at 50.0 µM -22.3% and 30.1% | [3]; [7] -3% | [3]; [8] 51% | [3]; at 50.0 µM 15.8% and 62% | [4]; [7] -12% | [4]; [8] 1% | [4]; at 50.0 µM -11.1% and 11.7% | [5]; [7] -4% | [5]; [8] 29% | [5]; at 50.0 µM 8.85% and 55.8% | [6]; [7] -7% | [6]; [8] 38%
